Screen size: about 370,000 compounds; about 1,100 (0.3%) were called active. Roughly 1% stayed inconclusive and do not appear here. This is one part of a sample in which actives are shown more often than they occur. Calls follow the shape of the dose curve; as a rule, active = well fitted activation curve with a large enough effect; inconclusive = small, poorly fitted or top-dose-only effect; inactive = flat fitted curve, though single readings scatter.
What follows are compounds tested against T1, Relaxin receptor 1, Homo sapiens (UniProt Q9HBX9) (assay: qHTS Assay for Agonists of the Relaxin Receptor RXFP1).
T1 sequence (whole entry): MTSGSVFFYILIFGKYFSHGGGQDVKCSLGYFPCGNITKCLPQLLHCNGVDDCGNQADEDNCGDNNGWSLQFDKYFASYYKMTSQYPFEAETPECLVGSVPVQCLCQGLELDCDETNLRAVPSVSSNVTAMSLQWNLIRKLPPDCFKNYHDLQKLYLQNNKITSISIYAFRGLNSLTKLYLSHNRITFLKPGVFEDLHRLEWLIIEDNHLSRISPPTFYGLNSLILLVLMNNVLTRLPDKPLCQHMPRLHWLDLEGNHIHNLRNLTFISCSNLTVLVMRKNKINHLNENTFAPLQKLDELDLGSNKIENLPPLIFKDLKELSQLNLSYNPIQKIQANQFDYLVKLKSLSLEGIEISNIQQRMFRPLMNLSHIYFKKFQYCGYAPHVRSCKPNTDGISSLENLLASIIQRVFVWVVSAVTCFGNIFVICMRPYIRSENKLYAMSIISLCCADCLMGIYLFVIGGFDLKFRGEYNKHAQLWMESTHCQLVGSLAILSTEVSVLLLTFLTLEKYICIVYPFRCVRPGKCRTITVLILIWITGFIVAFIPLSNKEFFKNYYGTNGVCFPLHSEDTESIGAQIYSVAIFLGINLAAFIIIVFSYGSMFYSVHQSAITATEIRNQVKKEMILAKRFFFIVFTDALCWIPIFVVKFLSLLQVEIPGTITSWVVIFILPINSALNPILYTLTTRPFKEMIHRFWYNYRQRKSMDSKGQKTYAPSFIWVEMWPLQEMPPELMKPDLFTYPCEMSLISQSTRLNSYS
For `CCCC[N+](CCCC)(CCCC)CCCC.Nc1ncnc2c1ncn2[C@@H]1O[C@H](COS(=O)(=O)[O-])[C@@H](O)[C@H]1O`, the outcome was “active”.

From the GenesisPotency data set
